Calls of active or inactive are those of the source. Calls follow the shape of the full dose curve.
biological target: Tumor susceptibility gene 101 protein (Homo sapiens) (UniProt Q99816); assay: qHTS Validation Assay for Iinhibitors of HIV-1 Budding by Blocking the Interaction of PTAP/TSG101 (AID 485342); settings: TSG101-PTAP binding, fluorescence polarization, 4-point titration; series mostly up to 115 µM
Text: NIH Molecular Libraries Probe Production Network [MLPCN]
NIH Chemical Genomics Center [NCGC]
PI Name: Dr. Eric Freed, NCI
Stages of the HIV-1 replication cycle, specifically virus assembly and release, provide underexploited targets for the development of novel antiviral inhibitors. The late stages of HIV-1 replication are mediated by the Gag precursor protein, Pr55Gag. Expression of Pr55Gag is both necessary and sufficient for the production of virus-like particles from Gag-expressing cells. The Gag protein hijacks key host proteins involved in endocytic machinery of the host cell to promote endosomal processing and viral budding. The budding process requires a direct interaction between a […] (PTAP) motif in the p6 domain of Gag and the cellular endosomal sorting protein known as Tsg101. In this way, the Gag PTAP motif promotes the host cells to recruit viral particles to the plasma membrane where the new viral particles are released, effectively turning the host cells into viral factories. A fluorescence anisotropy assay has been developed to quantitatively measure the PTAP-Tsg101 interaction which can be used to screen for inhibitors of this interaction.
NCGC Assay Protocol Summary:
Two uL of the Tsg101 binding domain in buffer (10 mM HEPES pH 7.5; 0.15 M NaCl, 0.01% Tween 20; 3 mM EDTA;0.1 mM TCEP) was dispensed into Greiner black MB 1536-well plates (final concentration 10 uM). Then, 23 nL of compounds or DMSO were delivered to each well using a pin tool. Finally, 2 uL of a FITC-labeled peptide containing the PTAP motif (1) in the same buffer was dispensed (50 nM final concentration) and the binding was allowed to proceed for 20 min. at r.t. Fluorescent polarization was determined using FITC excitation and polarized emission filters on a Perkin Elmer Viewlux.
Keywords: Tsg101, PTAP, Gag, HIV, fluorescent polarization, MLSMR, MLPCN, NIH Roadmap, qHTS, NCGC

Chain of Tumor susceptibility gene 101 protein (Homo sapiens) (Q99816 whole entry, looked up): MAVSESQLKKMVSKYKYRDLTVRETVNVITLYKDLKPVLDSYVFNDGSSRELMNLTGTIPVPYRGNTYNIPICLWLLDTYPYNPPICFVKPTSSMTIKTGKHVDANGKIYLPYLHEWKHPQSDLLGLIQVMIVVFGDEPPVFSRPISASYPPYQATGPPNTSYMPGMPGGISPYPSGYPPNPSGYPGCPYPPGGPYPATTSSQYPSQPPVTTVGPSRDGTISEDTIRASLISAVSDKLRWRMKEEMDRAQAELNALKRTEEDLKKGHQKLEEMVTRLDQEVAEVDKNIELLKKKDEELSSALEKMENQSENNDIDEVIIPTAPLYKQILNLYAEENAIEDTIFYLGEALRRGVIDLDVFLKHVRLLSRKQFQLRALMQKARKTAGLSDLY

Question: Which outcome does the source give for `Cc1ccccc1C(OCCN(C)C)c1ccccc1` (stereo not given) here?
Answer: Its outcome is “inactive”.

Question: Which outcome does the source give for `CC(C)(Sc1ccc(CCN(CCCCC2CCCCC2)C(=O)NC2CCCCC2)cc1)C(=O)O` here?
Answer: The outcome was “inactive”.

Question: How did the outcome turn out when `C[C@]12CCC(=O)C=C1CC[C@@H]1[C@@H]2[C@@H](O)C[C@@]2(C)[C@H]1CC[C@]2(O)C(=O)CO` was run?
Answer: The outcome was “inactive”.

Question: How did the outcome turn out when `NCCCC(N)(C(=O)O)C(F)F` (stereo not given) was run?
Answer: Its outcome is “inactive”.

Question: With `CN1CCN(CCCN2c3ccccc3Sc3ccc(C(F)(F)F)cc32)CC1` as the compound, how does the outcome read?
Answer: Its outcome is “inactive”.

Question: Which outcome does the source give for `CC(C)NCC(O)COc1ccc(COCCOC(C)C)cc1` (stereo not given) here?
Answer: The outcome was “inactive”.

Question: Which outcome does the source give for `Cc1cccc(-c2[nH]c(C(C)(C)C)nc2-c2ccc3nccnc3c2)n1` here?
Answer: Its outcome is “inactive”.

Question: `Cc1[nH]c(=O)c(C#N)cc1-c1ccncc1` was tested. Which outcome did it give?
Answer: Its outcome is “inactive”.

Question: Which outcome does the source give for `Nc1nc2c(ncn2COCCO)c(=O)[nH]1` here?
Answer: Its outcome is “inactive”.

Question: For `CCN(CC)CCCC(C)Nc1ccnc2cc(Cl)ccc12` (stereo not given), which outcome is on record?
Answer: Its outcome is “inactive”.

Question: For `CCCC(CCC)C(=O)O`, which outcome is on record?
Answer: The outcome was “inactive”.

Question: `CCOC(=O)N1CCC(=C2c3ccc(Cl)cc3CCc3cccnc32)CC1` was tested. Which outcome did it give?
Answer: The outcome was “inactive”.

Question: For `NC(=O)c1cnccn1`, which outcome is on record?
Answer: The outcome was “inactive”.

Question: With `c1ccc([C@H]2CN3CCSC3=N2)cc1` as the compound, how does the outcome read?
Answer: The outcome was “inactive”.

Question: For `Cc1[nH]c(=O)c(C#N)cc1-c1ccc2nccn2c1`, which outcome is on record?
Answer: Its outcome is “inactive”.

Question: Which outcome does the source give for `Cc1cnc(NC(=O)C2=C(O)c3ccccc3S(=O)(=O)N2C)s1` here?
Answer: Its outcome is “inactive”.

Question: With `CC(=O)Oc1ccccc1C(=O)O` as the compound, how does the outcome read?
Answer: Its outcome is “inactive”.

Question: For `Nc1ccc(S(=O)(=O)Nc2ccnn2-c2ccccc2)cc1`, which outcome is on record?
Answer: The outcome was “inactive”.

Question: With `CCOC(=O)C1=C[C@]2(CC)CCCN3CCc4c(n1c1ccccc41)[C@@H]32` as the compound, how does the outcome read?
Answer: Its outcome is “inactive”.

Question: For `N=c1nc(N2CCCCC2)cc(N)n1O`, which outcome is on record?
Answer: Its outcome is “inactive”.

Question: With `O=c1n(CCCN2CCN(c3cccc(Cl)c3)CC2)nc2ccccn12` as the compound, how does the outcome read?
Answer: Its outcome is “inactive”.

Question: Which outcome does the source give for `O=NN(CCCl)C(=O)NCCCl` here?
Answer: Its outcome is “inactive”.

Question: How did the outcome turn out when `CCC(C)N(C)C(=O)c1cc2ccccc2c(-c2ccccc2Cl)n1` (stereo not given) was run?
Answer: The outcome was “inactive”.

Question: Which outcome does the source give for `O=c1[nH]cnc2[nH]ncc12` here?
Answer: Its outcome is “inactive”.

Question: `Nc1nc2ccc(OC(F)(F)F)cc2s1` was tested. Which outcome did it give?
Answer: Its outcome is “inactive”.

Question: How did the outcome turn out when `O=C(Nc1nc2ccccc2n1CCN1CCOCC1)c1cccc([N+](=O)[O-])c1` was run?
Answer: The outcome was “inactive”.

Question: For `NCCc1ccc(O)c(O)c1`, which outcome is on record?
Answer: The outcome was “inactive”.

Question: `Cc1ccc(N(CC2=NCCN2)c2cccc(O)c2)cc1` was tested. Which outcome did it give?
Answer: The outcome was “inactive”.

Question: Which outcome does the source give for `CC(C[N+](C)(C)C)OC(N)=O` (stereo not given) here?
Answer: Its outcome is “inactive”.

Question: `Oc1ccc(C2CNCCc3c2cc(O)c(O)c3Cl)cc1` (stereo not given) was tested. Which outcome did it give?
Answer: The outcome was “inactive”.

Question: For `Clc1cccc(Cl)c1NC1=NCCN1`, which outcome is on record?
Answer: The outcome was “inactive”.

Question: Which outcome does the source give for `NC[C@H](O)c1ccc(O)c(O)c1` here?
Answer: Its outcome is “inactive”.

Question: With `NS(=O)(=O)c1cc2c(cc1Cl)NC=NS2(=O)=O` as the compound, how does the outcome read?
Answer: Its outcome is “inactive”.

Question: For `OC(CCN1CCCCC1)(c1ccccc1)C1CC2C=CC1C2` (stereo not given), which outcome is on record?
Answer: The outcome was “inactive”.

Question: For `NC(N)=NC(=O)c1nc(Cl)c(N)nc1N`, which outcome is on record?
Answer: The outcome was “inactive”.

Question: `O=C1CCc2cc(OCCCCc3nnnn3C3CCCCC3)ccc2N1` was tested. Which outcome did it give?
Answer: Its outcome is “inactive”.

Question: How did the outcome turn out when `Nc1ncnc2nc(-c3ccc(N4CCOCC4)nc3)cc(-c3cccc(Br)c3)c12` was run?
Answer: Its outcome is “inactive”.

Question: Which outcome does the source give for `CNC[C@H](O)c1cccc(O)c1` here?
Answer: The outcome was “inactive”.

Question: For `O=C(O)COCCN1CCN(C(c2ccccc2)c2ccc(Cl)cc2)CC1` (stereo not given), which outcome is on record?
Answer: The outcome was “inactive”.

Question: Which outcome does the source give for `Cc1oncc1C(=O)Nc1ccc(C(F)(F)F)cc1` here?
Answer: The outcome was “inactive”.
